Screens deposited in PubChem by The Scripps Research Institute Molecular Screening Center.
The list is not random: actives were taken first. Their share in the collection is about 3.5%.
MITF inh – human MITF inhibition, primary screen | O75030 | AlphaScreen MITF homodimerization, bead proximity signal | inhibition, % at 2.6 µM | hit rate 0.91% among 650,000 | AID 1259374; in the data active means inhibition above about 50%;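 further: 0% = vehicle wells with protein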
Target sequence (O75030 whole entry, looked up): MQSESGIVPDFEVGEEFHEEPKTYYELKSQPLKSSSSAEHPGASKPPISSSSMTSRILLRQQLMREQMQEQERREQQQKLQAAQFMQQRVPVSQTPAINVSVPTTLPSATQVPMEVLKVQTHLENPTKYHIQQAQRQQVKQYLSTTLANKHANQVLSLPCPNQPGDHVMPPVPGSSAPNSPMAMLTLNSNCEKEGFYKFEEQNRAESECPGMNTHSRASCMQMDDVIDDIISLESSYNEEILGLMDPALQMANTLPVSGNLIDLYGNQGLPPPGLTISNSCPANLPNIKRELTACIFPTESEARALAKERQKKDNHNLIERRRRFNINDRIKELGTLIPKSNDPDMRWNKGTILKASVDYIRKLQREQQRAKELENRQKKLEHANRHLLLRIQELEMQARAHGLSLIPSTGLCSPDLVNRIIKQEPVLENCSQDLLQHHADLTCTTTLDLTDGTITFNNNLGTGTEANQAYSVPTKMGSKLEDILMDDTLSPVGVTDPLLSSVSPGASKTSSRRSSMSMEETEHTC
TEAD-YAP block – TEAD-YAP interaction inhibition; HEK-TIYL cells, TEAD-Gal4/YAP UAS-luciferase luminescence; hit rate 1.4% among 640,000; inhibition, % at 9.12 µM; in the data active means inhibition above about 32%;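 further: 0% = median of test compound wells and 100% = reference inhibitor wells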
GPR151 activ – activates the human receptor GPR151; AID 1508602; hit rate 1% among 650,000; activation, % at 11.2 µM; PathHunter beta-arrestin GPR151 cells, luminescence; Q8TDV0; in the data active means activation above about 4.9%;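 further: 0% = median of compound wells and 100% = cells with positive control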
FBW7 act – human FBW7 E3 ligase activation, primary screen. AlphaScreen FBW7–phospho-cyclin E peptide binding, activator screen. Q969H0. AID 1259310. hit rate 0.13% among 650,000. normalized activity (activation), % at 26.1 µM; in the data active means normalized activity above about 1.9%;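 further: purified mutant Fbw7 with reduced substrate affinity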
MITF confirm – human MITF inhibition, confirmation. AlphaScreen MITF homodimerization, biotin/His-MITF beads. hit rate 16% among 4,700. inhibition, % at 2.6 µM. shares compounds with MITF inh;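 active means inhibition above a cutoff derived from the DMSO control wells, cut at about 28% in these data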;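 further: 0% = MITF dimer wells with DMSO only; inhibitors lower the bead chemiluminescence by keeping MITF from dimerizing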
AlphaScreen DR – AlphaScreen optical interference, dose response counter-screen | shares compounds with MITF inh | AlphaScreen optical interference counterscreen, cell-free | IC50, µM | hit rate 6% among 480; call rule not given here
AlphaScreen intf2 – AlphaScreen optical interference, counter-screen | shares compounds with MITF inh | LysRS AlphaScreen counterscreen, signal interference, triplicate | inhibition, % at 2.6 µM | hit rate 7.6% among 4,700 | AID 1259376;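 active means inhibition above a cutoff derived from the DMSO control wells, cut at about 30% in these data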
The depositor's hits bear a star; · = no result given.

SMILES	MITF inh	TEAD-YAP block	GPR151 activ	FBW7 act	MITF confirm	AlphaScreen intf2	others
CCOC(=O)c1c(NC(=O)CSc2nnc(CNC(=O)c3ccc([N+](=O)[O-])cc3)n2-c2cc(C)ccc2C)sc2c1CCC2	0.9	0.1	-1.6	-0.1	·	·
FC(F)(F)c1ccccc1CN1CCN(C2CCCCCC2)CC1	78.0*	7.7	0.5	-0.1	8.9	24.4
CN(CCO)C(=O)c1cnc2scc(C(C)(C)C)n2c1=O	20.5	0.7	0.3	-0.4	·	·
O=c1[nH]c2ccc(Br)cc2[nH]c1=O	1.4	2.9	0.9	0.3	·	·
COc1cc(=O)n2c(c1C(=O)N1CCCC1)CCN(C/C=C/c1ccco1)CC2	14.7	-8.3	0.4	0.0	·	·
CCN1CCN(CCCOc2ccc([N+](=O)[O-])cc2)CC1	66.2*	12.8	0.2	-0.2	7.5	16.4
COc1cc(/C=C2/NC(=O)NC2=O)ccc1OCc1cccc(C(=O)O)c1	-8.3	22.8	-2.5	-0.2	·	·
CC(C(=O)N1CCCCC1)N(C)CC(=O)Nc1cccc(F)c1 (stereo unspecified)	64.1*	8.1	1.5	0.6	11.5	7.5
COc1ccccc1NC(=O)c1c(OC)cccc1OC	-8.2	14.7	-1.0	-0.1	·	·
N#CCCN1CCN(S(=O)(=O)c2ccccc2Br)CC1	77.5*	4.0	0.7	-0.2	-6.6	6.0
COc1cccc2cc(C(=O)N(C)C3CCCCC3)c(=O)oc12	8.7	-3.1	-1.7	0.2	·	·
CN1CCN(Cc2c(O)ccc3c(=O)c(Oc4ccc(-c5ccccc5)cc4)c(C(F)(F)F)oc23)CC1	13.3	-3.2	-0.9	0.1	·	·
Nc1ccc2c(c1)C(=O)N(c1ccc(O)cc1)C2=O	2.5	3.9	0.2	0.0	·	·
C=CCc1cc(OC)ccc1OCCCCN1CCOCC1	32.6	-1.5	-0.9	-0.2	·	·
COc1ccc(CN2CCN(C(=O)c3ccncc3)CC2)cc1OC	69.5*	2.8	-0.3	-0.2	-9.2	-3.3
CC1(C)CC(N2CCOCC2)=CC(=[N+]2CCOCC2)C1	-9.2	3.7	-0.2	-0.1	·	·
CCc1ccc(CN2CCN(Cc3ccc4ccccc4c3)CC2)cc1	64.0*	-2.0	-0.6	-0.2	-0.4	0.8
Cc1onc(-c2ccccc2)c1C(=O)Nc1cccc(C#N)c1	70.1*	7.6	-0.1	1.1	8.7	8.8
Cc1ccccc1NC(=S)N1CCn2cccc2C1c1cccnc1 (stereo unspecified)	19.5	-4.0	-0.3	-0.1	·	·
COc1ccc(NC(=O)COC(=O)CNC(=O)c2cccc([N+](=O)[O-])c2)c([N+](=O)[O-])c1	-2.3	2.3	2.6	-0.1	·	·
COc1cccc(CN2CCN(Cc3cccnc3)CC2)c1	79.4*	-3.8	-1.1	0.1	-11.4	-0.2
COc1ccc(CN2CCN(Cc3cccc(OC)c3OC)CC2)cc1	75.3*	-5.9	-0.8	-0.2	9.0	11.6
O=[N+]([O-])c1ccc(CN2CCN(CC3CC4C=CC3C4)CC2)cc1 (stereo unspecified)	63.0*	4.0	-0.3	0.0	12.3	14.9
N#Cc1c(N)nc2c(c1-c1cccnc1)CCCCCC2	6.9	-4.2	-1.1	0.6	·	·
O=C1CC(c2ccccc2OCc2ccccc2)c2cc3c(cc2N1)OCO3 (stereo unspecified)	-0.2	5.3	-0.9	-0.1	·	·
SMILES	MITF inh	TEAD-YAP block	GPR151 activ	FBW7 act	MITF confirm	AlphaScreen intf2	others
Cc1ccc(C(=O)Cn2nnc(-c3ccc(N)cc3)n2)cc1	73.0*	-0.3	-1.4	0.1	15.6	10.3
CN(C)c1ccc(NC(=S)Nc2ccccc2)cc1	-2.5	-10.6	-1.8	-0.5	·	·
COc1cccc(-c2cn3nc(C)c(C)nc3n2)c1	6.9	-2.3	-7.4	0.1	·	·
COCCNC(=O)c1nnc(Cc2c(F)cccc2Cl)o1	1.0	-8.9	-0.7	0.2	·	·
CC(C)CC(=O)N1CCN(Cc2ccco2)CC1	58.5*	-3.6	-1.3	0.7	9.4	12.5
COc1nccnc1NS(=O)(=O)c1ccc(NC(=O)c2ccc([N+](=O)[O-])c(C)c2)cc1	59.2*	1.8	-1.5	-0.2	34.3*	-2.9	AlphaScreen DR=>6.48
C=CCc1cc(C)ccc1OCCNC(C)C	87.6*	10.3	-0.1	0.0	-19.4	-3.0
Cc1ccc(-c2ccc(OCCN3CCOCC3)nc2)cc1	16.8	-23.2	0.5	-0.2	·	·
CN(C)c1cccc(Nc2cc(C(=O)NCCc3ccc(O)cc3)c3ccccc3n2)c1	69.8*	0.4	0.8	0.1	-2.8	3.0
COc1cc(OC)c(OC)cc1CN1CCN(Cc2ccccc2C(F)(F)F)CC1	75.9*	-7.5	-1.0	-0.3	4.4	8.1
COc1cccc(OC)c1C(=O)N1CCN(Cc2ccccc2C)CC1	71.2*	0.5	-0.7	0.3	7.6	-6.4
O=C(OC1CCCC1=O)c1ccc(Cl)c(S(=O)(=O)N2CCOCC2)c1 (stereo unspecified)	66.1*	3.5	-1.0	0.1	50.9*	7.8	AlphaScreen DR=>6.69
CC(C)(Cc1ccc(O)cc1)NC(=O)SCc1ccccc1	6.0	-1.2	-0.2	-0.2	·	·
Cc1nc2sccn2c1C(=O)N1CCCC1	-17.1	-4.9	-0.9	-0.1	·	·
CCC(=O)N1CCc2cc(S(=O)(=O)N3CC(C)CC(C)C3)ccc21 (stereo unspecified)	80.9*	-5.5	3.1	0.0	4.9	13.9
C=C(C)CN(CC)Cc1cc(Cl)ccc1O	-6.0	2.8	2.1	0.2	·	·
CC(C)C(NS(=O)(=O)c1ccc2c(c1)OCCO2)C(C)C	7.5	-2.1	1.4	-0.1	·	·
CCN(CC)C(=S)SCc1c(C)c(C)c(Br)c(C)c1C	52.0*	8.2	0.8	0.0	3.3	6.7
CCOc1ccc(CN2CCN(Cc3ccccc3[N+](=O)[O-])CC2)cc1	56.4*	9.7	2.4	0.0	4.2	4.4
O=C(CNCCCN1CCOCC1)Nc1ccc(C(=O)N2CCCCC2)cc1	85.2*	-3.3	-1.1	0.2	3.5	20.0
COc1ccc(O[C@H]2C=C[C@@H](c3ccccc3)O[C@@H]2COC(=O)CC/C(C)=N/OCC[C@@H]2C=C[C@H](OC(C)=O)[C@@H](COC(C)=O)O2)cc1	-0.5	·	3.0	0.3	·	·
CCN(CC)C(=O)NCC1CN(c2ccc(Cl)c(Cl)c2)C(=O)O1 (stereo unspecified)	-0.8	0.6	2.2	0.0	·	·
COc1cc(/C=C2\SC(NC(C)=O)=NC2=O)ccc1OCc1ccc([N+](=O)[O-])cc1	-1.2	-13.7	1.0	-0.2	·	·
O=C1N[C@@H](CSCc2ccccc2)C(=O)N2CCN(C(=O)NC3CCCCC3)C[C@H]12	64.9*	9.2	4.0	-0.3	71.9*	-3.6	AlphaScreen DR=>6.48
O=C(Nc1ccc(-c2ccn[nH]2)cc1)C1CCCN(C2CSCCSC2)C1 (stereo unspecified)	-8.7	-1.8	-0.3	-0.1	·	·
Cc1cc(NCCc2ccccc2)nc(-c2ccccc2O)n1	82.4*	-20.6	0.4	0.2	-21.6	-0.4
COc1cccc(NC(=O)C(=O)N/N=C(\C)CC(=O)NC2CCCCCCC2)c1	2.7	-50.5	-3.0	0.1	·	·
OC(CNCC(c1ccco1)N1CCCC1)COc1ccccc1 (stereo unspecified)	53.7*	5.9	-1.9	-0.3	-4.2	1.1
